High-throughput results deposited in PubChem BioAssay by National Center for Advancing Translational Sciences (NCATS).
In the library only some 6% were active in any assay of this set; here they are far more common.
D1 antag – blocks dopamine activation of the human D1 receptor. P21728. HEK293 TREx D1 cells, calcium flux, dopamine EC80; active compounds read low. activity change, negative = inhibition, % at 10 µM. 360,000 tested, 3.2% active; in the data active = activity change below about -30%; also: % is scaled to controls: 0 for no effect and ±100 for the full control effect
Target sequence (P21728 whole entry, looked up): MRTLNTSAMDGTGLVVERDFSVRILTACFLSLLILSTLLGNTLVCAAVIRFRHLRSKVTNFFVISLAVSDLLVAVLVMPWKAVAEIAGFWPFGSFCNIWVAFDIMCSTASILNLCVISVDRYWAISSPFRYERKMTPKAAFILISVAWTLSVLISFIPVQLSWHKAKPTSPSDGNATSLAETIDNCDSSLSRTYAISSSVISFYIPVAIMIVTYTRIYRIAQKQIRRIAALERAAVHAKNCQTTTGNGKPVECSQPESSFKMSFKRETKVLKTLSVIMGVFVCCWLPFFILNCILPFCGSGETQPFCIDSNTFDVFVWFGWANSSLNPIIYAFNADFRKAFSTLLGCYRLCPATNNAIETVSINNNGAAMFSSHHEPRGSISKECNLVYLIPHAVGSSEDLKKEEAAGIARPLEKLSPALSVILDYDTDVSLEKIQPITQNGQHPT
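Calcium flux readout: force-coupled, inducible Hek293 Trex D1 line, cells induced overnight at 30 C with tetracycline, dye-loaded 30–90 min at RT. Antagonism scored against EC80 dopamine challenge given 180 s after compound.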
DRD3 agonist – activates the human D3 dopamine receptor | D3R DiscoveRx beta-arrestin cells, luminescence, 90 min | 410,000 tested, 0.58% active | P35462 | max activation, %; in the data active = max activation above about 30%; also: 0% is about no effect
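Agonist mode: compounds and dopamine controls were applied to plated cells for 90 min at 37 degrees C after an overnight attachment at 1500 cells/well. Luminescent read-out followed 30 - 60 minutes at room temperature with DiscoveRx detection reagent.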
D1 ag – human D1 receptor agonism; P21728; HEK293 T-REx D1 cells, calcium flux, agonist mode; activation, % at 2 µM; 360,000 tested, 1% active; in the data active = activation above about 30%; also: 0% is about no effect
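Inducible HEK293 T-REx D1 cells, force-coupled to calcium signalling, were plated at 4000 cells/well with tetracycline and held overnight at 30 C. After no-wash calcium dye loading, compound-evoked calcium rise over 180 s flagged agonists.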
D3 antag – D3 dopamine receptor (human) antagonism | max response, negative = inhibition, % | 360,000 tested, 2.5% active | D3R cells, DiscoveRx beta-arrestin luminescence, antagonist mode; active compounds read low; in the data active = max response below about -50%; also: % is scaled to controls: 0 for no effect and ±100 for the full control effect
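Cells plated overnight at 1500 cells/well, then exposed to library compounds with dopamine controls for 90 minutes at 37 degrees C. DiscoveRx reagent added for 30–60 minutes at room temperature; luminescence read, quantitative HTS format.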
D1 potentiator – human D1 dopamine receptor positive modulation. HEK293 TREx D1 cells, calcium flux, dopamine EC20 potentiation. P21728. 360,000 tested, 0.036% active. potentiation, % at 10 µM; in the data active = potentiation above about 30%; also: 0% is about no effect
Numbers without * were called inactive; ? = inconclusive; . = not tested or not shown; ! = repeats disagree.

SMILES | D1 antag | DRD3 agonist | D1 ag | D3 antag | D1 potentiator
CCc1cc2c(=O)n(Cc3ccco3)c(SCC(=O)N(C)C3CCS(=O)(=O)C3)nc2s1 (stereo not drawn) | -35.7* | 3.9 | 0.1 | 6.6 | -7.0
CC(=O)c1ccc(Nc2ccc3cc(S(=O)(=O)N4CCCC4)ccc3n2)cc1 | -3.4 | 0.2 | 1.2 | . | -3.0
CCCOc1ccc(OCCOCCN2CCc3ccccc3C2)cc1 | -5.1 | -2.6 | 0.1 | -70.4* | 5.4
COc1ccc(CCNC(=O)c2cnc3sc(N4CCCC4)nn3c2=O)cc1OC | 21.9 | 19.5 | 0.6 | . | -2.2
CC1(C)CC(C(CCN(Cc2ccccc2)C(=O)c2ccco2)c2ccc(F)cc2)CCO1 (stereo not drawn) | -17.1 | 47.8* | 3.4 | 34.6 | -12.3
C=CCC[C@H](Cc1ccc(F)cc1)C(=O)OC[C@H](Cc1c[nH]c2ccccc12)NC(=O)[C@@H](CC=C)CC(=O)N[C@@H](CO)Cc1ccccc1 | . | 8.6 | . | -9.7 | .
COc1ccc(NC(=O)C2CCC(CNc3c(N4CCC(C)CC4)c(=O)c3=O)CC2)cc1OC (stereo not drawn) | 19.7 | 1.9 | 0.8 | -104.7*! | .
Cc1ccc2nc(CN3CCN(S(=O)(=O)c4ccc(C(C)C)cc4)CC3)oc2c1 | -26.7 | -1.8 | 2.1 | . | 0.3
CC(=O)OCC1(C)CN(c2ccccc2)N(C(=O)c2ccc(C(C)(C)C)cc2)C1=O (stereo not drawn) | -63.8* | -3.5 | 0.8 | -15.6 | -5.7
O=C(OCc1ccc([N+](=O)[O-])cc1)C1CC(=O)N(CCc2ccccc2)C1 (stereo not drawn) | -40.2* | -3.2 | 7.3 | -7.2 | -4.3
COc1ccc(C2=NS(=O)(=O)N(C)C(C(=O)NCc3cccs3)=C2)cc1OC | -8.4 | 0.9 | 0.2 | 13.3 | -5.6
CCN1C(=NCc2ccc(OC)cc2)N[C@@H](c2ccccc2)C(C(=O)OC)=C1C | -0.2 | 40.6* | 10.0 | 22.2 | -0.5
COc1ccc(C2=CC(=O)C[C@H](c3ccc(OC)c(OC)c3)C2)cn1 | -27.4 | 1.0 | 1.1 | 1.0 | -2.0
Cc1ccccc1C(C(=O)NCc1ccco1)N(CC1CCCO1)C(=O)Cn1nnc2ccccc21 (stereo not drawn) | -14.0 | 1.1 | -0.2 | -0.3 | 0.7
CN(C)c1cccc(C(=O)Nc2ccc3nc4n(c(=O)c3c2)CCCCC4)c1 | -14.0 | -2.5 | -0.4 | -60.6* | .
O=C1C(c2ccc(F)cc2)N(Cc2ccccc2Cl)C(=O)CN1C1CCCCC1 (stereo not drawn) | -42.4* | -4.8 | -2.2 | . | -0.7
CC1(C(=O)NS(=O)(=O)c2ccc(Br)cc2)CCN1C(=O)CCc1cccs1 (stereo not drawn) | . | 5.5 | . | 9.9 | .
C=CCOc1cccc(C2C(C(=O)c3ccc(C)o3)=C(O)C(=O)N2CCN(C)C)c1 (stereo not drawn) | -5.0 | -6.6 | 1.2 | -63.5* | 3.0
CCCCCc1cc(=O)[nH]c(=S)[nH]1 | 41.6 | 3.6 | 2.7 | 19.0 | -4.8
COc1ccc(C(CNC(=O)c2oc3ccccc3c2C)N2CCCC2)cc1 (stereo not drawn) | 8.5 | -17.9 | 4.7 | ? | .
COc1ccc(-n2ncc3c(SCC(=O)N4CCN(c5ccccc5OC)CC4)ncnc32)cc1 | -52.5* | 18.5 | -2.0 | 9.1 | -8.4
O=C(O)c1c(-c2ccccc2)cnc2ccccc12 | . | 1.5 | . | 16.0 | .
CN1CCc2cc(Cl)c(O)cc2[C@@H](c2ccccc2)C1 | -88.9* | -75.5 | -0.1 | -83.4* | -3.2
COc1ccc(N2CCN(CCCNC(=O)c3ccc4nc(N5CCCCC5)sc4c3)CC2)cc1 | -56.5* | -4.2 | 13.4 | . | -3.6
COC(=O)c1ccc(NC(=S)NCCc2cccc(C)c2)cc1 | -29.2 | 1.4 | 21.5 | -4.1 | -10.1
SMILES | D1 antag | DRD3 agonist | D1 ag | D3 antag | D1 potentiator
Fc1cccc(CSc2ccc(-c3ccco3)nn2)c1 | 6.2 | 4.6 | 3.5 | 32.3 | -4.6
Cc1ccc(CCNC(=O)c2ccc3[nH]c(C)c(C)c3c2)cc1 | -44.1* | 2.4 | 0.1 | . | -4.0
CC1CCN(CCCCOc2ccc(Br)cc2)CC1 | -10.5 | -17.5 | 11.0 | -51.8* | -5.4
COc1ccc(CCN2CC(C(=O)OCC(=O)NC(Cc3ccccc3)C(C)=O)CC2=O)cc1OC (stereo not drawn) | . | -3.7 | . | 12.6 | .
CCCCOc1ccc(-c2nnn(CCC(=O)N3CCOCC3)n2)cc1 | -23.1 | 7.5 | 10.7 | -96.0* | -4.2
Cc1csc2nc(CNS(=O)(=O)N(C)C)cn12 | -72.0* | 1.0 | 0.8 | 6.4 | .
Oc1c(Cl)cc(Cl)cc1C=Nc1ccc2c(c1)OCCO2 | 1.3 | -18.0 | 4.6 | -51.6* | -2.0
COC(=O)c1ccc(N2CCN(CC(=O)c3ccc(C)cc3)CC2)c([N+](=O)[O-])c1 | . | 0.7 | . | -16.3 | .
Cc1nn(CCCC(=O)NCc2ccc(OC(C)C)cc2)c(=O)c2c1sc1ccccc12 | -7.9 | -7.2 | 1.0 | . | -1.4
Cc1ccc(S(=O)(=O)N2CCN(C(=O)c3cc(S(=O)(=O)N4CCOCC4)c(Cl)cc3Cl)CC2)cc1 | . | 2.2 | . | 11.8 | .
O=C(Nc1ccc(Cl)c(S(=O)(=O)N2CCOCC2)c1)c1ccc(Cl)nc1 | -3.2 | 2.8 | 7.6 | -7.2 | -1.2
CCCCNC(=O)c1nn(-c2ccc(C)cc2)c(=O)c2c1c1ccccc1n2C | -4.6 | -7.4 | 1.2 | . | 3.0
Cc1nccc(-c2cccc(N/N=C(\C#N)C(=O)c3ccccc3)c2)n1 | 4.5 | -0.6 | 6.8 | 33.5 | -0.8
CCCC(=O)Nc1ccc(Sc2ccc([N+](=O)[O-])cc2)cc1 | -27.6 | -2.3 | 6.7 | -15.2 | -8.1
Cc1ccc2[nH]c(-c3ccccc3)c(CN3CCCC3)c(=O)c2c1 | -20.7 | 0.2 | 1.7 | 16.1 | -3.9
CCCCN(CC)CCCNC(=O)c1ccc2c(c1)N(Cc1ccc(C)cc1)C(=O)c1ccccc1S2 | -32.6* | -29.7 | 51.0* | . | 0.1
O=C(CSc1ncn[nH]1)Nc1cccc(S(=O)(=O)N2CCCCCC2)c1 | -35.7* | 0.1 | 9.1 | 0.0 | -6.3
COc1ccc(N(CC(O)CN2CCCCC2)S(=O)(=O)c2ccc(C)cc2)cc1 (stereo not drawn) | -6.1 | -1.0 | 1.2 | -79.8* | -0.2
C(=C\c1ccccc1)/CN1CCN(C(c2ccnc3ccccc23)c2nnnn2-c2ccc3c(c2)OCCO3)CC1 (stereo not drawn) | . | -10.3 | . | -18.4 | .
O=C(CCCC(=O)NN=Cc1ccccc1Cl)NN=Cc1ccccc1Cl | . | -11.5 | . | 0.0 | .
CCCn1c(=O)c2ccccc2n2c(SCCOc3ccc(Cl)cc3)nnc12 | 15.3 | -0.9 | -0.2 | -50.1* | -9.5
Cc1cc(C)cc(NS(=O)(=O)CCCS(=O)(=O)Nc2cc(C)cc(C)c2)c1 | . | 5.0 | . | -4.2 | .
O=C(N/N=C/c1ccc(-c2ccccc2)o1)c1ccccc1O | -31.6* | 5.8 | 9.5 | -23.1 | -12.2
COc1cccc(CN(C)C(=O)c2[nH]c(C)c(C(C)=O)c2C)c1OC | -7.2 | 12.0 | 8.8 | 1.1 | -4.1
O=C(/C=C/c1ccc(Br)cc1)c1ccc(NC2=NCCCS2)cc1 | -9.1 | -26.7 | 3.9 | -55.1* | -5.7
COc1ccc(Cl)cc1CNC[C@H]1O[C@@H](n2ccc(N)nc2=O)[C@H](O)[C@@H]1O | . | 2.7 | . | 4.9 | .
COc1ccc(Br)cc1CN(C)C(C)C(=O)Nc1cc([N+](=O)[O-])ccc1OC (stereo not drawn) | 12.0 | -17.1 | 2.0 | -3.4 | -3.3
CCc1ccc(S(=O)(=O)/N=C2\C=C(Nc3ccc(C(=O)O)cc3)C(=O)c3ccccc32)cc1 | 1.7 | -30.5 | 3.6 | -67.8* | .
